# Screening results from PubChem BioAssay.
# 3T3 cytotox = kills NIH 3T3 cells. hit rate 4.3% among 94,000. Potency, µM (top dose mostly 96.7 µM), most hits filed as inhibitors. NIH 3T3 viability, CellTiter-Glo ATP luminescence, 48-72 h; further: nearly all actives have a fitted effect of over 55% in size
#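 Cytotoxicity is measured as loss of cellular ATP: NIH 3T3 cells (400/well) are exposed to compound for 48 or 72 hr at 37 °C, then CellTiter-Glo luminescence is imaged after 10 min at room temperature.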
# SNCA expr inhib = inhibitors of alpha-synuclein (SNCA) gene expression; HEK-293 SNCA-luciferase knock-in, luminescence, 24 h; Potency, µM (top dose mostly 57.2 µM), actives largely listed as inhibitors; hit rate 0.17% among 140,000; further: nearly all actives have a fitted effect of over 45% in size
# HEK cytotox = cytotoxic compounds in HEK 293 cells. hit rate 6.6% among 94,000. Potency, µM (doses to about 115 µM), usual class: inhibitors. HEK 293 viability, ATP luminescence (CellTiter-Glo), 48-72 h; further: nearly all actives have a fitted effect of over 60% in size
#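 Luminescence from cellular ATP, measured with CellTiter-Glo, indicates HEK 293 viability. Cells plated at 250 cells/well are treated with compound for 48 or 72 hr at 37 degree Celsius before reagent addition.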
# Luciferase inh = Photinus pyralis luciferase inhibition. Potency, µM (top dose mostly 115 µM), actives largely listed as inhibitors. purified P. pyralis luciferase, luminescence, biochemical. hit rate 2.5% among 76,000. P08659; further: nearly all actives have a fitted effect of over 65% in size
#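 Purified P. pyralis luciferase (10nM final) in 50mM Tris acetate pH 7.5, 10mM Mg acetate, 0.01% Tween-20, 0.05% BSA with 10uM D-luciferin and 10uM ATP. Compounds titrated qHTS. Luminescence imaged on CCD.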
# HEK293 viab = cell viability loss counter-screen. hit rate 0.12% among 150,000. AID 1671193. Potency, µM (series often up to 57.1 µM), actives largely listed as cytotoxic. HEK-293-SNCA-luc viability, GF-AFC fluorescence, 24 h; further: nearly all actives have a fitted effect of over 30% in size
#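 Cytotoxicity counterscreen: after 24 h compound treatment of genome-edited SNCA-luciferase HEK-293 cells, live-cell protease substrate GF-AFC read by fluorescence after 30 min; activity scaled between DMSO (0%) and medium-only (-100%), curves Hill-fitted.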
# hNpr1 antagonist = human Npr1 receptor antagonism. P16066. HEK293 hNpr1 GloSensor cGMP, ANP-stimulated luminescence. Potency, µM (series often up to 46.3 µM), usual class: inhibitors. hit rate 1.6% among 76,000. AID 1347048; calls by dose curve; further: nearly all actives have a fitted effect of over 60% in size
# Target sequence (P16066 whole entry, looked up): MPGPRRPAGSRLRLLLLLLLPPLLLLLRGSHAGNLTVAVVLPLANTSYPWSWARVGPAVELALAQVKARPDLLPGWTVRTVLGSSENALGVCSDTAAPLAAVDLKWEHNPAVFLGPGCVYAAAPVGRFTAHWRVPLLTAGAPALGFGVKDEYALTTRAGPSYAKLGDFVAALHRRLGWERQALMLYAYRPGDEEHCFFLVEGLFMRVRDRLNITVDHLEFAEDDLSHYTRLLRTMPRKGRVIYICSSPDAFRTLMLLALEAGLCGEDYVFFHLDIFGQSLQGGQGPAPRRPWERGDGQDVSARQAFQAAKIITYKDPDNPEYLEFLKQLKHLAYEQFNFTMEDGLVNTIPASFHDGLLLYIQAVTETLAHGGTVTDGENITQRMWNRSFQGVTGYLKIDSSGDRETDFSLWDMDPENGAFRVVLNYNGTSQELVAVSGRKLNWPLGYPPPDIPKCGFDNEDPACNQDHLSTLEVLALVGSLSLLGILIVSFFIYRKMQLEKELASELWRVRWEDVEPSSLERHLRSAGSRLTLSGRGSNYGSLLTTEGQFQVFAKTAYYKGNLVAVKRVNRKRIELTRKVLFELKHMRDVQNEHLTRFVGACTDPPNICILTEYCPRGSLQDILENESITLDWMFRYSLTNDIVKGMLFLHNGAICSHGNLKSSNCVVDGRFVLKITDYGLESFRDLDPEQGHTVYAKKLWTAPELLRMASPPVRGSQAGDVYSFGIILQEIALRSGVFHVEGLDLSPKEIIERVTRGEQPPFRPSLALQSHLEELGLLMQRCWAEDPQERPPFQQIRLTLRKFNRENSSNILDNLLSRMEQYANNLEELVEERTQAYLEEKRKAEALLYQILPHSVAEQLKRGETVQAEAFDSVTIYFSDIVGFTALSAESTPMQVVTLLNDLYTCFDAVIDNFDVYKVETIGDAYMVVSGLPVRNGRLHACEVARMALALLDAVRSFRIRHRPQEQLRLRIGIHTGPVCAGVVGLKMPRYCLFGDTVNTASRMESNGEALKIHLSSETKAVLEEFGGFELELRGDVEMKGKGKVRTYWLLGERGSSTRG
#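 HEK293 cells stably expressing human Npr1 and cGMP GloSensor pGS-40F, loaded 2 h with 2% GloSensor reagent, given compound 30 min at room temperature. Luminescence read before and 20 min after 0.1 nM hNppA.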
# Numbers stand for hits; . = inactive; ? = inconclusive; / = no result given; ! = a repeat was not active; [ ] = dose if it differs, or a comment. Most compounds without a hit are left out; they make up all but 7.4% or so of the library. Unless noted, the call rests on the fitted dose curve; in most records, active means well fitted curve in the direction sought with a large enough effect; inconclusive means small, poorly fitted or top-dose-only effect, or another doubt; inactive means no such curve, though single readings can be large; an effect the other way counts as inactive or inconclusive.
SMILES,3T3 cytotox,SNCA expr inhib,HEK cytotox,Luciferase inh,HEK293 viab,hNpr1 antagonist
CC(=O)Nc1cccc(-c2cc3c(ccn3C)c(C(=O)NCc3cccnc3)n2)c1,25µM,.,?,.,.,.
O=C(Cc1c[nH]c2ncc(-c3ccccc3)cc12)Nc1ccc(Cl)cc1,?,.,?,.,.,?
O=C(c1cc(-c2cccc(C(F)(F)F)c2)c2nncn2n1)N1CCC(c2ccccc2)CC1,?,.,25µM,/,.,/
CCN1c2cc(C(=O)Nc3ccccc3)ccc2C(=O)N2CCCCCC21 (stereo not given),?,.,40µM,.,.[12.5 µM],.
COc1ccc(-c2ccc(C(=O)NC3CCCC3)cc2)nn1,.,/,?,/,/,/
COc1cc(C)c(CN2CCCn3nc(C(=O)N4CCCC4)cc3C2)cc1C,45µM,.,45µM,.,.,.
O=C(c1ccc(Cl)cc1)N1CC2(CCN(Cc3ccc(Cl)cc3)CC2)Cc2ccccc21,35µM,.,40µM,/,.,/
O=C(NCc1ccccn1)c1ccc2nc(-c3cccnc3Cl)oc2c1,?,.,?,/,.,/
COc1ccc(NC(=O)Cc2c[nH]c3ncc(-c4ccccc4)cc23)cc1OC,?,.,89µM,.,.,?
CNC(=O)c1cccc(-c2cnc(Nc3cccnc3)c3c2CCO3)c1,?,.,?,25µM,.,.
COc1ccc(-c2cc(N3CCCC(NC(=O)c4ccccc4Cl)C3)n[nH]2)cc1 (stereo not given),?,.,?,45µM,.,.
Cc1ccc(N2CCC(N[C@@H]3CC[C@@H](N)C3)CC2)cc1Cl,10µM,?,7.9µM,.,?,.
O=C(NCCC1CCN(C(=O)Nc2ccccc2)CC1)c1ccc(F)cc1,.,.,.,?,.,.
CC(C)CN1CCN(C(=O)CCC[C@H]2NC[C@@H]3C[C@H]2CN(Cc2ccccc2)C3)CC1,.,.,.,.,.,.
CNC(=O)c1cccc(-c2cnc(Nc3cccc(C(F)(F)F)c3)c3c2CCO3)c1,40µM,.,63µM,?,?,?
O=C(Nc1cccc(C(F)(F)F)c1)N[C@H]1[C@H](O)[C@@H](Oc2ccccc2)[C@@H]2OC[C@H]1O2,79µM,?,?,.,?,.
COc1cccc(CN2CCC(Cc3ncc(C)n3Cc3ccccc3)C2)c1 (stereo not given),35µM,?,45µM,.,.,.
NC1CC(c2cc(N3CCN(CCOc4ccccc4)CC3)ncn2)C1 (stereo not given),?,.,22µM,.,.,.
O=C(Nc1ccc(F)c(F)c1)N1CCc2c(c3ccccc3n2CC2CC2)C1,?,?,13µM,.,.,.
Cn1ncc2c(C(=O)Nc3ccccc3Cl)cc(-c3cccc(F)c3)nc21,.,/,?,/,/,/
CCNC(=O)NC1(CC2CC2)CCN(C(=O)NCCc2ccccc2)CC1,.,.,.,/,.,/
COc1cccc(CNC(=O)c2cn3cc(-c4cccc(C#N)c4)sc3n2)c1,.,.,?,/,.,/
O=C(NCC(F)F)C1CCN(c2nccc(Nc3ccccc3Cl)n2)CC1,?,.,?,/,.[12.5 µM],/
COc1ccccc1C(=O)N1CCCC2(CN[S+](=O)([O-])c3cccnc3N2)C1 (stereo not given),.,/,.,/,/,/
CN(C)CCN1CCN(c2cc(C3CC(N)C3)nc(N)n2)CC1 (stereo not given),.,.,.,.,.,.
SMILES,3T3 cytotox,SNCA expr inhib,HEK cytotox,Luciferase inh,HEK293 viab,hNpr1 antagonist
Clc1ccc(-c2cnc3n2C[C@H](CNCc2ccc4c(c2)OCO4)OC3)cc1,?,.,89µM,.,.,?
CC(C)CCN1CCOc2cc(C(=O)Nc3nccs3)ccc2C1,?,.,100µM,?,.,.
COc1ccc(F)cc1-c1cccc(C(=O)NCCNC(=O)Nc2ccccc2F)c1,?,/,20µM,/,/,/
c1ccc(-c2nc(-c3ccncc3)no2)c(OC2CCNC2)c1 (stereo not given),?,.,?,.,?,.
Cc1ccccc1-c1cnc2[nH]cc(CC(=O)NC3CCOCC3)c2c1,?,.,?,.,.,.
CCOc1ccc(NC(=O)N2CCc3nc(-c4ccccc4)[nH]c3C2)cc1,?,.,?,/,.,/
CC(=O)N1CCN(C(=O)c2ccc3nnc(-c4cc[nH]c4)n3c2)CC1,.,.,.,/,.,/
CSCC1OC(n2cnc3c(N)ncnc32)C(O)C1O (stereo not given),/,/,/,/,.,/
COc1ccc(-c2cc(N3CCCC(NC(=O)c4ccc(F)cc4Cl)C3)n[nH]2)cc1 (stereo not given),?,.,?,?,.,.
Cc1ccsc1C(=O)N1CCOc2ccc(CN3CCc4ccccc4C3)cc2C1,?,.,35µM,.,.,.
CC(=O)Nc1cccc(OCc2nnc(C(=O)N3CCC[C@@H]3c3ccc(Br)cc3)n2Cc2ccccc2)c1,22µM,.,32µM,.,.,.
CN1Cc2ncnc(NCCc3ccccc3)c2CN(C2CCC2)C1=O,?,.,63µM,.,.,.
CC(C)[C@H](CO)Nc1nc(Nc2cccc(Cl)c2)c2ncn(C(C)C)c2n1,/,.,/,/,24µM,/
O=C1c2c(nc(CNCc3ccccc3)n2Cc2ccccc2)NCCN1CCOc1ccccc1,?,.,?,.,.,.
Fc1ccccc1CN1CCNc2cc(Nc3ccccc3)ncc2C1,50µM,.,112µM,20µM,.,.
C#CCNC(=O)c1cc(C(C)(C)C)nc2c1cnn2C,?,?,?,/,.[12.5 µM],/
COc1ccc(NC(=O)N2CCc3c(c4ccccc4n3C)C2)cc1,?,.,?,?,.,.
Cn1ncc2c(C(=O)N3CCN(Cc4ccccc4)CC3)cc(-c3ccccc3)nc21,?,.,?,/,.,/
COc1cccc(C(=O)N(C)C(C)c2cccs2)c1 (stereo not given),.,.,.,.,.,.
Cn1ncc2c(C(=O)N3CCN(Cc4ccccc4)CC3)cc(-c3ccc(Cl)nc3)nc21,?,.,?,/,.,/
COCCN1CCCN(C(=O)c2cccc(OC)c2)c2ccccc21,.,.,?,.,.,.
Cc1ccc(NC(=O)N2CCc3c(c4ccccc4n3CC3CC3)C2)cc1,25µM,.,?,14µM,.,.
CN1C(=O)C(c2ccccc2)CC12CCN(Cc1ccc(F)c(F)c1)CC2 (stereo not given),?,.,?,.,.,.
Cc1cc(C)cc(-c2ccc(CN3CCCC(NC(=O)c4ccncc4)C3)cc2)c1 (stereo not given),25µM,?,28µM,/,.,/
Cc1ccc([S+](=O)([O-])N2CCCC(C(=O)N3CCC(N4CCOC4=O)CC3)C2)cc1 (stereo not given),.,.,?,/,.,/
O=C(Nc1cccc2ccccc12)O[C@@H]1CO[C@H]2[C@@H]1OC[C@@H]2NCC1CCCCC1,?,?,44.7µM,.,.,.
CC(=O)N1CCCC(N2C(=O)c3c(c(C)nn3-c3ccccc3)C2C2CC2)C1 (stereo not given),?,/,.,/,/,/
Cn1ncc2c(C(=O)Nc3cccc(Cl)c3)cc(-c3cccc(F)c3)nc21,?,/,35.5µM,/,/,/
